# Reference: PubChem BioAssay (EPA / NIEHS)
# Calls of active or inactive are those of the source. How the source made its calls, unless noted: active means hit-call score of the fitted dose curve at least 0.9, where 1 is the maximum; inactive means score below 0.9.
# Assays:
# [1] = read-out: Protein phosphatase 2A (PPP2R4), PTPA (gene 5524); assay: LTEA_HepaRG_PPP2R4: Life Technologies and Expression Analysis (LTEA) Assay for Protein phosphatase 2A (PPP2R4) using HepaRG (AID 2283522); conditions: mRNA level, 48 h; actives raise or lower the signal
# Method in brief: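 Using HepaRG cultures maintained in 0.5% DMSO, chemicals are tested 48 h at up to 100 uM in duplicate. Induction or suppression of PPP2R4 mRNA, measured by qRT-PCR, is fitted bidirectionally against the vehicle baseline.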
# [2] = read-out: Phosphatase and tensin (PTEN), PTEN (gene 5728); assay: LTEA_HepaRG_PTEN: Life Technologies and Expression Analysis (LTEA) Assay for Phosphatase and tensin (PTEN) using HepaRG (AID 2283523); conditions: mRNA level, 48 h; actives raise or lower the signal
# Method in brief: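 HepaRG, 48 h exposure, 8-pt half-log series from 100 uM top, 0.5% DMSO vehicle, duplicates. Readout: Fluidigm qRT-PCR of PTEN transcript; housekeeping normalization (ACTB, GAPDH, POLR2A). Gain or loss fitted relative to DMSO baseline.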
# [3] = read-out: solute carrier (SLC22A1), SLC22A1 (gene 6580); assay: LTEA_HepaRG_SLC22A1: Life Technologies and Expression Analysis (LTEA) Assay for solute carrier (SLC22A1) using HepaRG (AID 2283524); conditions: mRNA level, 48 h; actives raise or lower the signal;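 on AC50: differentiated human HepaRG liver cells in serum-free induction medium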
# Method in brief: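 qRT-PCR readout (TaqMan, Fluidigm arrays) of SLC22A1 transcript, normalized to three housekeeping genes; bidirectional curve fit relative to 0.5% DMSO vehicle. Differentiated human HepaRG cells, 48 h chemical exposure, top concentration 100 uM, half-log steps, eight points.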
# [4] = read-out: Pyruvate Dehydrogenase Kinase 4 (PDK4), PDK4 (gene 5166); assay: LTEA_HepaRG_PDK4: Life Technologies and Expression Analysis (LTEA) Assay for Pyruvate Dehydrogenase Kinase 4 (PDK4) using HepaRG (AID 2283525); conditions: mRNA level, 48 h; actives raise or lower the signal
# Method in brief: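 HepaRG (human liver line), 48 h chemical exposure, 8-pt half-log CRC top 100 uM, 0.5% DMSO vehicle, duplicates. Readout: TaqMan qRT-PCR of PDK4 mRNA, housekeeping-normalized; gain/loss fit relative to DMSO baseline.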
# [5] = read-out: NAD(P)H dehydrogenase [quinone] 1 (NQO1), NQO1 (gene 1728); assay: LTEA_HepaRG_NQO1: Life Technologies and Expression Analysis (LTEA) Assay for NAD(P)H dehydrogenase [quinone] 1 (NQO1) using HepaRG (AID 2283526); conditions: mRNA level, 48 h; actives raise or lower the signal
# Method in brief: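 In this assay, gene expression is read by qRT-PCR after 48 h exposure of HepaRG cells to eight concentrations (max 100 uM, half-log) in 0.5% DMSO. Each chemical runs in duplicate, and activity is scored relative to vehicle.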
# [6] = read-out: Nuclear factor erythroid 2-related factor 2 (Homo sapiens) (UniProt Q16236); assay: LTEA_HepaRG_NFE2L2: Life Technologies and Expression Analysis (LTEA) Assay for Nuclear factor erythroid 2-related factor 2 (NFE2L2) Transcription Factor using HepaRG (AID 2283527); conditions: mRNA level, 48 h; actives raise or lower the signal;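 further: TaqMan qRT-PCR transcript level normalised to ACTB GAPDH and POLR2A housekeeping genes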
# Method in brief: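 HepaRG, 48 h dosing, 8-pt half-log series from 100 uM in 0.5% DMSO, duplicates. Read-out: NFE2L2 mRNA by qRT-PCR (ACTB/GAPDH/POLR2A normalization). Bidirectional curve fit vs DMSO baseline.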
# [7] = read-out: Signal transducer and activator of transcription 3 (Homo sapiens) (UniProt P40763); assay: LTEA_HepaRG_STAT3: Life Technologies and Expression Analysis (LTEA) Assay for Signal transducer and activator of transcription (STAT3) using HepaRG (AID 2283529); conditions: mRNA level, 48 h; actives raise or lower the signal
# Method in brief: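 HepaRG, 48 h exposure, 8-pt half-log series (top 100 uM), 0.5% DMSO vehicle, duplicates. Readout: STAT3 transcript by Fluidigm qRT-PCR, housekeeping-normalized; bidirectional fit vs DMSO baseline.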
# [8] = read-out: solute carrier (SLCO1B1), SLCO1B1 (gene 10599); assay: LTEA_HepaRG_SLCO1B1: Life Technologies and Expression Analysis (LTEA) Assay for solute carrier (SLCO1B1) using HepaRG (AID 2283530); conditions: mRNA level, 48 h; actives raise or lower the signal
# Method in brief: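 HepaRG, serum-free induction medium, 48 h dosing, 8-pt half-log from 100 uM, 0.5% DMSO vehicle, duplicates. Readout: SLCO1B1 mRNA, qRT-PCR, ACTB/GAPDH/POLR2A normalization; up or down fit vs DMSO.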
# [9] = read-out: Transforming Growth Factor (TGFA), TGFA (gene 7039); assay: LTEA_HepaRG_TGFA: Life Technologies and Expression Analysis (LTEA) Assay for Transforming Growth Factor (TGFA) using HepaRG (AID 2283532); conditions: mRNA level, 48 h; actives raise or lower the signal
# Method in brief: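 qRT-PCR read-out of TGFA transcript, normalized to three housekeeping genes, fitted bidirectionally against 0.5% DMSO baseline. Human HepaRG cultures received chemicals for 48 h at eight half-log concentrations, top 100 uM.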
# [10] = read-out: TIMP1, TIMP1 (gene 7076); assay: LTEA_HepaRG_TIMP1: Life Technologies and Expression Analysis (LTEA) Assay for TIMP1 using HepaRG (AID 2283534); conditions: mRNA level, 48 h; actives raise or lower the signal
# Method in brief: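 Readout is TIMP1 mRNA level measured by qRT-PCR and normalized to three housekeeping genes. Human HepaRG cells were treated for 48 h in duplicate at eight concentrations up to 100 uM (0.5% DMSO); gain or loss fitted against DMSO.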
# [11] = read-out: Tumor necrosis factor receptor 1 (TNFRSF1A), TNFRSF1A (gene 7132); assay: LTEA_HepaRG_TNFRSF1A: Life Technologies and Expression Analysis (LTEA) Assay for Tumor necrosis factor receptor 1 (TNFRSF1A) using HepaRG (AID 2283535); conditions: mRNA level, 48 h; actives raise or lower the signal
# Method in brief: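 Read-out is TNFRSF1A transcript level by TaqMan qRT-PCR, normalized to three housekeeping genes, scored as gain or loss of signal versus 0.5% DMSO. Human HepaRG cells received test chemicals for 48 h at up to 100 uM (half-log series).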
# [12] = read-out: Thyroid Hormone Responsive (THRSP), THRSP (gene 7069); assay: LTEA_HepaRG_THRSP: Life Technologies and Expression Analysis (LTEA) Assay for Thyroid Hormone Responsive (THRSP) using HepaRG (AID 2283536); conditions: mRNA level, 48 h; actives raise or lower the signal
# Method in brief: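 qRT-PCR read-out (Fluidigm TaqMan), housekeeping-normalized (ACTB/GAPDH/POLR2A). HepaRG, 48 h chemical exposure, 8-pt half-log series from 100 uM in 0.5% DMSO, duplicates. Bidirectional curve fit vs 0.5% DMSO baseline.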
# [13] = read-out: Cellular tumor antigen p53 (Homo sapiens) (UniProt P04637); assay: LTEA_HepaRG_TP53: Life Technologies and Expression Analysis (LTEA) Assay for Tumor Protein P53 (TP53) using HepaRG (AID 2283537); conditions: mRNA level, 48 h; actives raise or lower the signal
# Method in brief: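 Gain or loss of TP53 mRNA signal is scored relative to 0.5% DMSO after 48 h chemical treatment of HepaRG liver cells, tested in duplicate at eight half-log concentrations up to 100 uM.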
# [14] = read-out: UDP glucuronosyltransferase (UGT1A6), UGT1A6 (gene 54578); assay: LTEA_HepaRG_UGT1A6: Life Technologies and Expression Analysis (LTEA) Assay for UDP glucuronosyltransferase (UGT1A6) using HepaRG (AID 2283539); conditions: mRNA level, 48 h; actives raise or lower the signal
# Method in brief: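 HepaRG, 48 h post-plating switch to serum-free induction medium; chemical 48 h, 100 uM top, half-log x8, duplicate, 0.5% DMSO. Phenobarbital 1mM induction control. UGT1A6 mRNA by TaqMan qRT-PCR; gain/loss fit vs DMSO.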
# [15] = read-out: X-box binding protein 1 (XBP1), XBP1 (gene 7494); assay: LTEA_HepaRG_XBP1: Life Technologies and Expression Analysis (LTEA) Assay for X-box binding protein 1 (XBP1) using HepaRG (AID 2283540); conditions: mRNA level, 48 h; actives raise or lower the signal
# Method in brief: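 Transcript levels of XBP1, measured by qRT-PCR and normalised to three housekeeping genes, were fitted bidirectionally relative to 0.5% DMSO controls. Human HepaRG cells received eight-point half-log dilutions from 100 uM for 48 h.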
# [16] = LTEA_HepaRG_LDH_cytotoxicity: Cytotoxicity Assessment in the Life Technologies and Expression Analysis (LTEA) Assay (AID 2283563; active means hit-call score of the fitted dose curve at least 0.9, where 1 is the maximum)
# Method in brief: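 Cells were thawed and plated for 48 h. Medium was then replaced with serum-free induction medium. Chemicals (8 half-log points, maximum 100 uM, 0.5% DMSO) were added in duplicate for 48 h, after which spent medium was assayed for LDH.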
# [17] = read-out: succinate dehydrogenase complex iron sulfur subunit B (SDHB), SDHB (gene 6390); assay: LTEA_HepaRG_SDHB: Life Technologies and Expression Analysis (LTEA) Assay for succinate dehydrogenase complex iron sulfur subunit B (SDHB) using HepaRG (AID 2283528); conditions: mRNA level, 48 h; actives raise or lower the signal
# Method in brief: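 A human HepaRG culture in serum-free induction medium received test chemicals for 48 h over an eight-point range capped at 100 uM. SDHB expression change was quantified by qRT-PCR.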
# [18] = read-out: sulfotransferase 2A1 (SULT2A1), SULT2A1 (gene 6822); assay: LTEA_HepaRG_SULT2A1: Life Technologies and Expression Analysis (LTEA) Assay for sulfotransferase 2A1 (SULT2A1) using HepaRG (AID 2283531); conditions: mRNA level, 48 h; actives raise or lower the signal
# Method in brief: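 Transcript levels of SULT2A1, quantified by qRT-PCR and normalized to three housekeeping genes, serve as the readout. Human HepaRG cultures receive test chemicals for 48 h at up to 100 uM in half-log steps, with 0.5% DMSO vehicle.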
# [19] = read-out: UDP glucuronosyltransferase (UGT1A1), UGT1A1 (gene 54658); assay: LTEA_HepaRG_UGT1A1: Life Technologies and Expression Analysis (LTEA) Assay for UDP glucuronosyltransferase (UGT1A1) using HepaRG (AID 2283538); conditions: mRNA level, 48 h; actives raise or lower the signal
# Method in brief: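 mRNA induction or loss of UGT1A1, by TaqMan qRT-PCR, in duplicate HepaRG wells after 48 h exposure to half-log dilutions topping at 100 uM; DMSO (0.5%) served as baseline.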
# Chain of Nuclear factor erythroid 2-related factor 2 (Homo sapiens) (Q16236 whole entry, looked up): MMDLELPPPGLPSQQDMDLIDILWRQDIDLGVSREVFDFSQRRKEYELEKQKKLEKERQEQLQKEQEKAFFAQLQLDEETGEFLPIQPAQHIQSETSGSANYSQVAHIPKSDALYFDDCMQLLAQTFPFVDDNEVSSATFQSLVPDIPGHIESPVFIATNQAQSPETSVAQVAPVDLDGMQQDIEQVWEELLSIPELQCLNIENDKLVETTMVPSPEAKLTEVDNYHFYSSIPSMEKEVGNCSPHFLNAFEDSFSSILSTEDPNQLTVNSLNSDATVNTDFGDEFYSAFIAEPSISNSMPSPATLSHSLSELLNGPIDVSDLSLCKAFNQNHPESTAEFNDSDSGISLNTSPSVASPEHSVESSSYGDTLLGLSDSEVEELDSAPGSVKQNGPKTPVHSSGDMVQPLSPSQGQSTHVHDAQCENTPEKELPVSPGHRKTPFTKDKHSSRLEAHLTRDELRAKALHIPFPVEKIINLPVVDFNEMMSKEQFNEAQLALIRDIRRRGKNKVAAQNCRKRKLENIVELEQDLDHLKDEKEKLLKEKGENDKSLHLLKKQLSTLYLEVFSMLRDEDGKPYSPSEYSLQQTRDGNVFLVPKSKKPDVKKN
# Chain of Signal transducer and activator of transcription 3 (Homo sapiens) (P40763 whole entry, looked up): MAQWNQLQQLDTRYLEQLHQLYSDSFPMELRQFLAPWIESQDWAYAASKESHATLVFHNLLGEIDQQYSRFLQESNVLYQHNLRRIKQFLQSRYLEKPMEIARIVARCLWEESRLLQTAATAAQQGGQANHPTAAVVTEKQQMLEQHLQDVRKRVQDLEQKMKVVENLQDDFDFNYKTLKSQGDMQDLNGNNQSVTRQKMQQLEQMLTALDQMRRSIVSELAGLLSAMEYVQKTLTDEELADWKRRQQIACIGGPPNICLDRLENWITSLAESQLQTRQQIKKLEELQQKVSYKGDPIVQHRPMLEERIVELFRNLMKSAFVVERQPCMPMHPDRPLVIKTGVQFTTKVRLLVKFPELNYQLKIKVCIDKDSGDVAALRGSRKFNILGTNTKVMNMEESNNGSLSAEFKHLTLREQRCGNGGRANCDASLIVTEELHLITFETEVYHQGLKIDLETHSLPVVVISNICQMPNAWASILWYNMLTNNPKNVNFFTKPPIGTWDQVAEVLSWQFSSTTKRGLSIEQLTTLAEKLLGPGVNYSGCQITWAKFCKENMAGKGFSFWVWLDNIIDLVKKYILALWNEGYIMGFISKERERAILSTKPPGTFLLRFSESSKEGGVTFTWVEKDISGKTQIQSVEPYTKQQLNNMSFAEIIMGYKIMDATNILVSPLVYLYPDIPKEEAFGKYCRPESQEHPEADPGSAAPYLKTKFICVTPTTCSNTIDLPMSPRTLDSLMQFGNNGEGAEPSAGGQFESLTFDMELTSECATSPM
# Chain of Cellular tumor antigen p53 (Homo sapiens) (P04637 whole entry, looked up): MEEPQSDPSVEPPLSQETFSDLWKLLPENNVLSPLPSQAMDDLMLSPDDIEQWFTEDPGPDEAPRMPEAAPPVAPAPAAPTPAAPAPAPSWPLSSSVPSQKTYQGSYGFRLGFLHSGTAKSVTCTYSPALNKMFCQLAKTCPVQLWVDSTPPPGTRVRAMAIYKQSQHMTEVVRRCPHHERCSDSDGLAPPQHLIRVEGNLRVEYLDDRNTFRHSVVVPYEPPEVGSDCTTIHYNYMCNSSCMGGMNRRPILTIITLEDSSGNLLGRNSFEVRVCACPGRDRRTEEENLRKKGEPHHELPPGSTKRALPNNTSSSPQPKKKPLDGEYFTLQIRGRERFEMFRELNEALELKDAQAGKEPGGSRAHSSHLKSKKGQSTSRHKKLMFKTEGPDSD
compound,measurement,setting,value
O=C1CCC(C2CCCCC2)CC1,outcome,[1],inactive
same,outcome,[2],inactive
same,outcome,[3],inactive
same,outcome,[4],inactive
same,outcome,[5],inactive
same,outcome,[6],inactive
same,outcome,[7],inactive
same,outcome,[8],inactive
same,outcome,[9],inactive
same,outcome,[10],inactive
same,outcome,[11],inactive
same,outcome,[12],inactive
same,outcome,[13],inactive
same,outcome,[14],inactive
same,outcome,[15],inactive
same,outcome,[16],inactive
c1ccc2n[nH]nc2c1,outcome,[1],inactive
same,outcome,[2],inactive
same,outcome,[3],inactive
same,outcome,[4],inactive
same,outcome,[5],inactive
same,outcome,[6],inactive
same,outcome,[17],inactive
same,outcome,[7],inactive
same,outcome,[8],inactive
same,outcome,[18],inactive
same,outcome,[9],inactive
same,outcome,[11],inactive
same,outcome,[12],inactive
same,outcome,[13],inactive
same,outcome,[14],inactive
same,outcome,[15],inactive
same,outcome,[16],inactive
CC1(C)NC(=O)N(c2ccc([N+](=O)[O-])c(C(F)(F)F)c2)C1=O,outcome,[1],inactive
same,outcome,[2],inactive
same,AC50,[3],74.3 µM (active)
same,AC50,[4],80.1 µM (active)
same,outcome,[5],inactive
same,outcome,[6],inactive
same,AC50,[17],50 µM (active)
same,outcome,[7],inactive
same,AC50,[8],69.3 µM (active)
same,AC50,[18],84.1 µM (active)
same,AC50,[9],50 µM (active)
same,outcome,[10],inactive
same,outcome,[11],inactive
same,AC50,[13],78.2 µM (active)
same,outcome,[19],inactive
same,outcome,[14],inactive
same,outcome,[15],inactive
same,outcome,[16],inactive
Oc1ccc2ccccc2c1,outcome,[1],inactive
same,outcome,[2],inactive
same,outcome,[3],inactive
same,outcome,[4],inactive
same,outcome,[5],inactive
same,outcome,[17],inactive
same,outcome,[7],inactive
same,outcome,[8],inactive
same,outcome,[18],inactive
same,outcome,[9],inactive
same,outcome,[10],inactive
same,outcome,[11],inactive
same,outcome,[12],inactive
same,outcome,[13],inactive
same,outcome,[19],inactive
same,outcome,[14],inactive
same,outcome,[15],inactive
same,outcome,[16],inactive
